From PubChem BioAssay come the findings set out here.

For this assay, the target named is E3 ubiquitin-protein ligase XIAP (Homo sapiens) (UniProt P98170). Nature of the assay: XIAP binders, primary screen, biophysical, small-molecule microarray, fluorescence 635 nm (AID 1181).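 Note: score merges 667 nm emission and signal to noise over triplicate slides.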 Conditions: small-molecule microarray binding, higher = more signal.
Chain of E3 ubiquitin-protein ligase XIAP (Homo sapiens) (P98170 whole entry, looked up): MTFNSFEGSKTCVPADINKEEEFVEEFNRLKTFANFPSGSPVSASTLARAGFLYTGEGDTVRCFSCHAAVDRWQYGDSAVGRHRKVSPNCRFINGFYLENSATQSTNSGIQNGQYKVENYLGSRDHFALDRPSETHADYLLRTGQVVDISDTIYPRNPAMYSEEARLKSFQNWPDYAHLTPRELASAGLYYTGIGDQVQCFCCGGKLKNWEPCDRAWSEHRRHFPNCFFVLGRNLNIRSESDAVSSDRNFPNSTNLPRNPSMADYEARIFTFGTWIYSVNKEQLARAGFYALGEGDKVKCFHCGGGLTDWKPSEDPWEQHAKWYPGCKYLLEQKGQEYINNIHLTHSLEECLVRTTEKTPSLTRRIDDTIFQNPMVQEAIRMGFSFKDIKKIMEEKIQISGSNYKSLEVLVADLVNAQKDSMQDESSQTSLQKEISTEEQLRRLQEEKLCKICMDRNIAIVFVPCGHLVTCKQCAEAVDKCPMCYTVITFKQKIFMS
Regarding `CC(=O)NCCCC[C@@H]1NC(=O)[C@@H]2C[C@H](C(=O)NCCCCCNC(=O)CS)[C@H](c3cccc(OCCO)c3)N2C1=O`, the composite z-score was -0.13.
The same measure for `COc1ccccc1CN1C(=O)c2ccccc2[C@@]2(Cc3ccccc3N(CC(C)C)C2=O)[C@@H]1c1ccc(CO)cc1`: 0.0957.
The same measure for `CC(CO)N1C(=O)[C@@H]2C3C(=O)OCCC/C=C\[C@H]3OC23C=CCN(C(C)(C)C)C(=O)[C@@H]13` (stereo partly specified): 0.801.
The figure for `CC1(C)[C@@H]2CC(C(O)C3C=CC4C(=O)N(Cc5ccccc5)C(=O)C4N3n3cnnc3)=C[C@H]1C2` (stereo partly specified) is 0.136; for `O=C1C[C@@](C(=O)NC2CC2)(c2ccc([N+](=O)[O-])cc2)[C@@H](c2ccc(CO)cc2I)N1C1CCCCC1` it is 0.123.
As for `NC(=O)NCC#Cc1ccc2c(c1)[C@]1(C(=O)N2)[C@H](C(=O)Nc2nc3ccccc3s2)[C@H]2C(=O)O[C@H](c3ccccc3)[C@H](c3ccccc3)N2[C@@H]1c1ccccc1OCCO`, the composite z-score was found to be 0.711.
Consider `O=C1c2ccccc2[C@](Cc2ccccc2I)(C(=O)NCC(F)(F)F)[C@H](c2ccc(CO)cc2)N1Cc1ccccc1Cl`, for which the composite z-score was -0.0663.
The figure for `CCC[C@@H]1C[C@@]1(CCC)[C@@H](NS(=O)(=O)c1cccc2cccnc12)c1ccc(Cl)cc1` is 0.0999.
The figure for `CCCC[C@@H]1C[C@H]1[C@@H](NC(=O)c1ccco1)c1ccc(-c2ccccc2)cc1` is 0.773; for `Cc1ccc(S[C@]2(C(=O)NCCCN(C)C)CC(=O)N(Cc3cc(C(F)(F)F)cc(C(F)(F)F)c3)[C@@H]2c2ccc(CO)cc2)cc1` it is 0.164; for `C=C[C@@H](COC(=O)OC(C)(C)C)N(Cc1ccc(OC)cc1)S(=O)(=O)c1ccc(Br)cc1` it is 0.1.
